# A selection: hits, their analogues and other compounds. The true share with any hit is near 2.1%.
# PLCg1 inh: PLC-gamma1 enzyme inhibitors, primary screen, biochemical, fluorescence, purified enzyme | 1-phosphatidylinositol 4,5-bisphosphate phosphodiesterase gamma-1 (Homo sapiens), P19174 | fluorogenic substrate | inhibition, % at 12.2 µM | hit rate 0.84% among 370,000 | AID 720700, 2013; in the data active means inhibition above about 9.5%
# Rce1 inhib: yeast Rce1p protease inhibitors, primary screen, biochemical, fluorescence, cell-free homogeneous | hit rate 0.27% among 290,000 | yeast membranes, quenched prenylated peptide cleavage fluorescence | CAAX prenyl protease 2 (Saccharomyces cerevisiae (strain ATCC 204508 / S288c)), Q03530 | calls only | AID 2563, 2010;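 active means fall in fluorescence gain of 50% or more versus controls, with final raw signal at or below 3038400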;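 further: plate controls were neutral control wells for no effect and wells lacking membranes for full effect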
# ADAM17 inh: ADAM17 inhibitors, primary screen, biochemical, QFRET; hit rate 0.83% among 370,000; Disintegrin and metalloproteinase domain-containing protein 17 (Homo sapiens), P78536; AID 720648, 2013; recombinant ADAM17, EDANS/DABCYL FRET peptide cleavage; inhibition, % at 6.95 µM;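 active means inhibition above the mean of compounds lying between control limits plus 3 SD, set per campaign, cut at about 8.5% in these data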;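 further: 0% = DMSO-only wells as the low control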
# ADAM10 inh: human ADAM10 inhibitors, primary screen, biochemical, QFRET, HTS; Disintegrin and metalloproteinase domain-containing protein 10 (Homo sapiens), O14672; recombinant ADAM10, EDANS/DABCYL FRET peptide cleavage, 3 h; inhibition, % at 7 µM; hit rate 0.62% among 370,000;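 active means inhibition above a per-campaign cutoff equal to the mean of compounds falling between control-based bounds plus 3 SD, cut at about 20% in these data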;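 further: 0% = DMSO wells while the 100% control is not disclosed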
# PLC-beta3 inh: human PLC-beta3 inhibitors, primary screen, biochemical, fluorescence. AID 720704, 2013. inhibition, % at 12.2 µM. 1-phosphatidylinositol 4,5-bisphosphate phosphodiesterase beta-3 (Homo sapiens), Q01970. hit rate 0.18% among 370,000. Purified PLC-beta3, fluorogenic substrate; in the data active means inhibition above about 11%;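 further: 0% = median of compound wells on plate and 100% = full blocker control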
# ADAM10 ctr: ADAM10 inhibitors, counter-screen for ADAM17 exosite inhibitor project, biochemical, FRET, human ADAM10; recombinant ADAM10, EDANS/DABCYL FRET peptide cleavage, 3 h; hit rate 47% among 2,900; inhibition, % at 6.95 µM; shares compounds with ADAM17 inh;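 active means mean inhibition over the triplicate runs exceeds the activity threshold set in the earlier primary screen, cut at about 20% in these data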;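 further: 0% = DMSO wells and 100% = marimastat wells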
# ADAM17 confirm: ADAM17 inhibitors, hit retest, confirmation, biochemical, QFRET peptide cleavage. inhibition, % at 6.95 µM. recombinant ADAM17, EDANS/DABCYL QFRET peptide cleavage. hit rate 65% among 2,900. shares compounds with ADAM17 inh;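 active means mean inhibition across replicates above the hit cutoff set in the primary screen, cut at about 8.5% in these data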;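 further: 0% = DMSO wells and 100% = marimastat wells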
# Active calls of the source: *; i = inactive; nt = no result given.
SMILES,PLCg1 inh,Rce1 inhib,ADAM17 inh,ADAM10 inh,PLC-beta3 inh,ADAM10 ctr,ADAM17 confirm
CN(C(=O)COC(=O)c1ccccc1SCC(=O)N1CCCC1)C1CCS(=O)(=O)C1 (stereo unspecified),0.2,i,9.0*,16.1,-6.1,-12.3,-0.3
COc1ccc(OC)c(NC(=O)C2CC(C)=C(C)CC2C(=O)O)c1 (stereo unspecified),7.2,i,10.8*,18.8,8.8,-8.9,-1.3
COc1ccc(NC(=O)c2cc(-c3cc(Cl)ccc3C)n[nH]2)c(OC)c1,-1.0,nt,9.9*,16.3,-4.3,22.7*,10.5*
COc1cc2ccc(C(=O)O)cc2cc1OC,-1.5,nt,-2.5,-6.8,-0.8,nt,nt
N#CCCN(C(=O)COC(=O)c1cccc(S(=O)(=O)Nc2ccc([N+](=O)[O-])cc2)c1)c1ccccc1,2.1,i,9.2*,14.0,0.3,5.6,8.2
COc1cc(C(=O)Nc2ccc(Cl)c(C(F)(F)F)c2)cc(OC)c1OC,-2.7,i,7.5,18.0,-1.2,nt,nt
O=C(Nc1ccc(Nc2ccccc2)cc1)c1ccc(Cl)c([N+](=O)[O-])c1,3.2,i,8.6*,16.7,-4.4,27.7*,18.4*
Nc1ccn([C@@H]2O[C@H](C(=O)N3CCN(C(=O)C(F)(F)F)CC3)[C@@H](O)[C@H]2O)c(=O)n1,-2.5,nt,-2.6,-2.4,0.5,nt,nt
O=C(NCc1ccco1)c1ccc(S(=O)(=O)N2CCCc3ccccc32)cc1,6.0,i,10.4*,14.7,7.2,11.0,2.5
O=C(NNC(=O)C1CCC1)c1ccccc1F,8.4,i,9.9*,1.1,-0.7,-0.5,1.7
COc1ccccc1NC(=O)Nc1ccc(F)c(F)c1,5.8,nt,4.3,7.8,1.0,nt,nt
COc1ccc(CN2CCN(c3ncnc4scc(-c5ccc(F)cc5)c34)CC2)cc1,1.0,i,3.0,4.3,-5.1,nt,nt
c1ccc(-c2nc(NCc3ccco3)c3oc4ccccc4c3n2)cc1,-3.2,i,9.0*,3.8,-4.5,29.3*,19.2*
OC(c1ccccc1)(c1nc(-c2cc(F)cc(F)c2)cs1)C(F)(F)F (stereo unspecified),1.3,nt,9.5*,17.3,0.8,39.9*,17.8*
CC(NC(=O)c1ccco1)C(=O)N1CCN(c2ccccc2)CC1 (stereo unspecified),3.8,i,9.2*,-5.0,2.8,-8.1,-0.2
CC1CC(C)CN(S(=O)(=O)c2ccc(NC(=O)CN3C(=O)NC(C)(c4ccccc4)C3=O)cc2)C1 (stereo unspecified),3.8,i,10.0*,16.9,-0.5,20.9*,11.8*
C[C@@H]1CC=C[C@H]2[C@H]1C(=O)N(Cc1ccccc1)[C@H]2c1ccc2ccccc2c1,5.4,i,9.4*,16.9,4.9,10.4,6.0
CCCCC(CC)COC1(c2ccccc2)OC(=O)c2ccccc21 (stereo unspecified),2.7,i,10.0*,2.7,2.8,-1.0,-0.3
CCCCN(Cc1ccccc1)S(=O)(=O)c1cc2c(cc1Br)CC(C)N2C(C)=O (stereo unspecified),4.4,nt,10.8*,17.0,-1.4,15.7,12.2*
OCc1cccc[n+]1CCc1ccccc1,0.1,i,10.8*,-0.5,-2.8,-10.7,-0.9
O=S(=O)(c1ccccc1)N1CCN(CCc2ccccc2)CC1,-1.0,i,1.3,-0.7,-1.4,nt,nt
CCOc1cc(C2C3=C(CCCC3=O)N(CCC(=O)O)C3=C2C(=O)CCC3)ccc1OS(=O)(=O)c1ccc(C)cc1,i,i,-456.4,i,i,nt,nt
CCN(CC(O)Cn1c2ccccc2c2ccccc21)S(=O)(=O)c1ccc(C)cc1 (stereo unspecified),-4.0,i,11.0*,17.5,-16.4,27.6*,14.1*
CCOC(=O)c1cc(-c2ccccc2)n[nH]1,4.5,i,2.4,5.4,-0.4,nt,nt
CCOc1ccc2ccccc2c1/C=N/NC(=O)c1cc(C)[nH]n1,0.3,i,0.6,-2.2,-9.7,nt,nt
SMILES,PLCg1 inh,Rce1 inhib,ADAM17 inh,ADAM10 inh,PLC-beta3 inh,ADAM10 ctr,ADAM17 confirm
CCCCOCCCNC(=O)C[C@@H]1C[C@]2(C(=O)OCC)CCC3=C2N(CCC3)C1=O,1.2,nt,-1.6,0.2,2.9,nt,nt
CCOc1ccc(NS(=O)(=O)c2ccc3c(c2)CCN3C(=O)CCC(=O)O)cc1,6.7,i,9.8*,13.9,2.9,-3.4,-0.3
O=C(CN(Cc1ccccc1)S(=O)(=O)c1ccc(S(=O)(=O)N2CCOCC2)cc1)Nc1ccccc1,-1.2,i,-0.5,-8.9,-0.5,nt,nt
CCOC(=O)c1cc(C)[nH]c1C,2.4,i,1.3,3.1,-5.0,nt,nt
Cc1cc(/C=C2\SC(=S)NC2=O)c(C)[nH]1,0.7,nt,1.2,-3.2,-13.7,nt,nt
O=C(Nc1nn(Cc2ccc(Cl)cc2)cc1Br)c1ccc(COc2ccccc2Cl)o1,-2.7,i,10.1*,17.3,-0.6,33.1*,18.1*
Cc1c(Cl)cccc1Nc1nc(N)nc(CSc2nc3ccccc3s2)n1,-0.2,i,9.5*,16.3,-0.8,19.6,11.0*
CCOC(=O)c1ccc(NC(=O)c2ccc(NC(=O)c3ccccc3)cc2)cc1,-2.1,i,-5.4,-7.8,-19.5,nt,nt
Nc1sc2c([n+]1CCCS(=O)(=O)[O-])CCCC2,2.4,i,-1.1,-0.5,3.8,nt,nt
Cc1ccc(NC(CNS(=O)(=O)c2ccc(Cl)cc2)c2ccccc2)cc1 (stereo unspecified),4.6,nt,13.1*,14.9,6.3,30.7*,15.3*
Cc1cccc2cc(CN(Cc3cccs3)Cc3nnnn3Cc3ccccc3)c(=O)[nH]c12,2.8,i,11.2*,6.7,-4.5,-9.5,3.4
COc1ccc(Cn2c(SC)nc3ccccc32)cc1[N+](=O)[O-],4.0,i,8.7*,15.7,1.0,9.8,1.8

# High-throughput results (PubChem BioAssay)
